# PubChem BioAssay (NCATS)
# Records with an inconclusive call do not appear. More than one record can exist for a structure, and the calls need not agree. Active and inactive are the calls of the source. The call rests on the fitted dose curve; in most records, active means well fitted inhibition curve with a large enough effect; inconclusive means small, poorly fitted or top-dose-only effect; inactive means no such curve, though single readings can be large or run the other way.
# Target: Cytochrome P450 3A4 (Homo sapiens) (UniProt P08684)
# Sequence (P08684 whole entry, looked up): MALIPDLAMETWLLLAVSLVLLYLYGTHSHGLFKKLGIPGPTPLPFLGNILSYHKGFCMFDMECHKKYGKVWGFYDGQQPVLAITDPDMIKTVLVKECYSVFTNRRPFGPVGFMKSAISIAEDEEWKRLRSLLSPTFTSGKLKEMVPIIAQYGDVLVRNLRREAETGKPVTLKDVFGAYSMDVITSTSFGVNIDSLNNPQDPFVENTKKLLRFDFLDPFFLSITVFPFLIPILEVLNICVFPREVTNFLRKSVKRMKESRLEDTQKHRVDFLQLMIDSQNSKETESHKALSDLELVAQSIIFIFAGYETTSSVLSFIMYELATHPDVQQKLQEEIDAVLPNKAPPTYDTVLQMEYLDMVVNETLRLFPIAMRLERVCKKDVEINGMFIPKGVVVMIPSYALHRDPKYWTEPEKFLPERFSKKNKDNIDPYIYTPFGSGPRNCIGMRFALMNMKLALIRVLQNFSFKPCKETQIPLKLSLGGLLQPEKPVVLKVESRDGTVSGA
# Assay: qHTS Assay for Inhibitors and Substrates of Cytochrome P450 3A4 (AID 884); further: nearly all actives have a fitted effect of over 50% in size
# Conditions: recombinant CYP3A4, Luciferin-PPXE luminescence; series mostly up to 57.1 µM; activity change, negative = inhibition: at the top concentration
# Description: NIH Molecular Libraries Screening Centers Network [MLSCN]
# NIH Chemical Genomics Center [NCGC]
# The P450 gene superfamily is involved in the metabolism and clearance of xenobiotics. This assay used human CYP3A4 to measure the dealkylation of luciferin-6' phenylpiperazinylyl (Luciferin-PPXE; […]) to luciferin. The luciferin is then measured by luminescence after the addition of a luciferase detection reagent. Luciferin-PPXE concentration in the assay was equal to its KM for CYP3A4. Inhibitors and some substrates limit the production of luciferin, and decrease measured luminescence.
# NCGC Assay Protocol Summary:
# Two uL of enzyme and substrate mix (final concentrations: 20nM CYP3A4, 25uM Luciferin-PPXE, 200mM KPO4) were dispensed into a white, solid bottom 1536-well microtiter plate. 23nL of compound was transferred by a pin tool. The plate was incubated at RT for 10 min. Two uL of an NADPH regeneration solution (Promega supplied reagent) was dispensed and the reaction was allowed to continue for 60 min at RT. Then the reaction was stopped by reconstituted luciferin detection buffer. After another 20 min of incubation the plate was read on the ViewLux (Perkin Elmer) at 60 sec exposure and 2x2 binning. This protocol was carried out with Promega-Glo reagents and further information can be found at http://www.promega.com/tbs/tb325/tb325.pdf. Data were normalized to the to AC100 inhibition (57 uM ketoconazole).
# Keywords: P450, CYP3A4, Luciferase, MLSMR, MLSCN, NIH Roadmap, qHTS, NCGC
# On the % scale 0 is the no-effect control and ±100 the full control effect; potency means the concentration at half of the fitted maximal effect.
Structure (SMILES),"activity change, negative = inhibition",Potency
CCC1CN2CCC1CC2C(O)c1ccnc2ccccc12 (stereo not given),-3.1% (inactive),–
Cn1c2c(c3ccccc31)CCNCC2,-24.6% (inactive),–
COc1ccc2[nH]cc(C3=CCNCC3)c2c1,–,1.26 µM (active)
COc1ccc2c3c([nH]c2c1)C(C)=NCC3,-27.1% (inactive),–
COC(=O)c1ccccc1C(=O)OC,3.77% (inactive),–
CC(C)n1cnc2c(C(=O)N[C@H]3CN4CCC3CC4)cc(Cl)cc21,63.7% (inactive),–
Oc1ccccc1Cl,-5.07% (inactive),–
O=c1c2ccccc2oc2ccccc12,–,12.6 µM (active)
CCCCC1(C2CCCC2)Cc2cc(OCCCC(=O)O)c(Cl)c(Cl)c2C1=O (stereo not given),-21.1% (inactive),–
C[N+](C)(C)CC(=O)[O-],-16.6% (inactive),–
O=C1Nc2ccc(I)cc2/C1=C/c1cc(Br)c(O)c(Br)c1,–,5.01 µM (active)
O=CN1CCCCC1C1CC[C@H]2CCCCN2C1 (stereo not given in full),-7.94% (inactive),–
N#C/C(=C\c1ccc(O)c(O)c1)C(=O)NCCCNC(=O)/C(C#N)=C/c1ccc(O)c(O)c1,–,2 µM (active)
CN[C@@H](Cc1c[nH]c2ccccc12)C(=O)O,-3.69% (inactive),–
N#CC(C#N)=NNc1ccc(OC(F)(F)F)cc1,–,5.01 µM (active)
CC[C@@]1(O)C(=O)OCc2c1cc1n(c2=O)Cc2cc3cc(O)ccc3nc2-1,–,12.6 µM (active)
C[C@@H]1O[C@@H](O[C@H]2C[C@@H](O)[C@]3(CO)[C@@H]4C(CC[C@]3(O)C2)[C@@]2(O)CC[C@H](C3=CC(=O)OC3)[C@@]2(C)C[C@H]4O)[C@H](O)[C@H](O)[C@H]1O (stereo not given in full),-1.43% (inactive),–
COc1ccc2ccc(=O)oc2c1CC=C(C)C,–,15.8 µM (active)
O=C(O)c1ccccc1-c1c2cc(Br)c(=O)cc-2oc2[c]([Hg])c(O)c(Br)cc12,–,25.1 µM (active)
CCOC(=O)c1ccccc1N,-15.9% (inactive),–

Structure (SMILES),"activity change, negative = inhibition",Potency
C=CC1CN2CCC1CC2C(O)c1ccnc2ccccc12 (stereo not given),–,25.1 µM (active) and inactive
Cc1cccc([C@H](C)c2cnc[nH]2)c1C,–,0.158 µM (active)
COc1c2ccoc2cc2oc(=O)ccc12,–,10 µM (active)
CN1CCc2cc3c(cc2C1C1OC(=O)c2c1ccc1c2OCO1)OCO3 (stereo not given),–,1.26 µM (active)
Cc1c(C(=O)c2ccc3ccccc3c2)c2cccc3c2n1[C@H](CN1CCOCC1)CO3,–,7.94 µM (active)
OC1(c2ccc(Cl)cc2)CCN(Cc2c[nH]c3ccccc23)CC1,61.9% (inactive),–
c1ccc2c(c1)-c1cccc3cccc-2c13,-14.9% (inactive),–
CN(C(=O)Cc1ccc(Cl)c(Cl)c1)[C@H](CN1CCCC1)c1ccccc1,–,6.31 µM (active)
COc1ccn(C)c(=O)c1C#N,-18.9% (inactive),–
CC1CCCC(=O)CCC/C=C/c2cc(O)cc(O)c2C(=O)O1 (stereo not given),–,2 µM (active)
C/C=C1/CN2CC[C@]34C(=C(C=O)[C@H]1C[C@@H]23)Nc1ccccc14,-10.2% (inactive),–
C=CCOC(=O)c1ccccc1C(=O)OCC=C,–,5.01 µM (active)
COC1=CC(=O)OC(CCc2ccc3c(c2)OCO3)C1 (stereo not given),–,2 µM (active)
CCN(CC)CCO[C@H]1CC[C@@]2(C)C(=CC[C@@H]3[C@H]2CC[C@]2(C)C(=O)CC[C@H]32)C1,340% (inactive),–
NC(=NCc1ccc(Cl)cc1)SCCCc1cnc[nH]1,–,1.58 µM (active)
O=c1cc(-c2ccc(O)c(O)c2)oc2cc(O)cc(O)c12,–,15.8 µM (active)
O=c1c(O)c(-c2ccc(O)c(O)c2)oc2c(O)c(O)cc(O)c12,-77.2% (inactive),–
CCOc1cc(C=O)ccc1O,-17.5% (inactive),–
O=Cc1ccccc1,-18.3% (inactive),–
Cc1cc(O)c2c(c1)C(=O)c1cc(O)cc(O)c1C2=O,–,10 µM (active)
